Screens as filed in PubChem.
HEK293 tox: kills HEK 293 cells; HEK 293 viability, ATP luminescence (CellTiter-Glo), 48-72 h; Potency, µM (doses to about 115 µM), usual class: inhibitors; 94,000 tested, 6.6% active; AID 1345083; also: nearly all actives have a fitted effect of over 60% in size
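HEK 293 seeded at 250 cells/well receive compound via pintool. After 48 or 72 hr at 37 degree Celsius, 5% CO2 and 95% humidity, CellTiter-Glo is dispensed and luminescence read following 10 min at room temperature.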
hNpr1 antagonist: blocks ANP-stimulated signaling of human Npr1 receptor. Potency, µM (top dose mostly 46.3 µM), most hits filed as inhibitors. AID 1347048. 76,000 tested, 1.6% active. HEK293 hNpr1 GloSensor cGMP, ANP-stimulated luminescence. P16066; calls by dose curve; also: nearly all actives have a fitted effect of over 60% in size
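HEK293 cells stably expressing human Npr1 and cGMP GloSensor pGS-40F, loaded 2 h with 2% GloSensor reagent, given compound 30 min at room temperature. Luminescence read before and 20 min after 0.1 nM hNppA.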
FLuc inh: blocks purified firefly luciferase enzyme activity; P08659; purified P. pyralis luciferase, luminescence, biochemical; Potency, µM (series often up to 115 µM), most hits filed as inhibitors; 76,000 tested, 2.5% active; AID 1347043; also: nearly all actives have a fitted effect of over 65% in size
Target sequence (P08659 whole entry, looked up): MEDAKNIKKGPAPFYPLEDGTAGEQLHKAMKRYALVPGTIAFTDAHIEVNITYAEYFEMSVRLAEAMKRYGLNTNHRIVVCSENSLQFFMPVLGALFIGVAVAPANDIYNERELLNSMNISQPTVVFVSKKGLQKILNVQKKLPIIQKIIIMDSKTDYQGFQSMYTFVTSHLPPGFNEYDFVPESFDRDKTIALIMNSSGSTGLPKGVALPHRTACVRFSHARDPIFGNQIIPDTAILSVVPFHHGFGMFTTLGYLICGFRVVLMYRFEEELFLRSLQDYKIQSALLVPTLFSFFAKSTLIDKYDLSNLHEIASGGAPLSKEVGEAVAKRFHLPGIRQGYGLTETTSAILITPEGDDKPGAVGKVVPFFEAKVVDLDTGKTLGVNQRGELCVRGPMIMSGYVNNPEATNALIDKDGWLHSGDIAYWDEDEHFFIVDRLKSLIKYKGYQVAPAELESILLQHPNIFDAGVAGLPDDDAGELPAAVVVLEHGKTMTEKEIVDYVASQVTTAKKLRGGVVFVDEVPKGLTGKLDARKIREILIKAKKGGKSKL
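Inhibitors were tested against purified firefly luciferase in a biochemical, low-substrate format (both substrates at 10uM) and luminescence measured with a CCD imager.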
3T3 cytotox: NIH 3T3 cell cytotoxicity. NIH 3T3 viability, CellTiter-Glo ATP luminescence, 48-72 h. Potency, µM (top dose mostly 96.7 µM), most hits filed as inhibitors. 94,000 tested, 4.3% active. AID 1345082; also: nearly all actives have a fitted effect of over 55% in size
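Mouse fibroblast NIH 3T3 cells, 400 per well, received compound via pintool and were incubated for 48 or 72 hr prior to CellTiter-Glo ATP luminescence measurement.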
Each line names hits and unclear results; the compound was inactive in the other large screens. The list is not random: actives were taken first. Their share in the collection is about 11%. Unless noted, calls follow the shape of the dose curve; as a rule, active = well fitted curve in the direction sought with a large enough effect; inconclusive = small, poorly fitted or top-dose-only effect, or another doubt; inactive = no such curve, though single readings can be large; an effect the other way counts as inactive or inconclusive.

O=C([C@@H]1C[C@H](c2ccc(F)cc2)N(Cc2ccccc2Cl)C1)N1CCN(CCO)CC1	HEK293 tox inconclusive, 3T3 cytotox inconclusive
CCOc1ccccc1NC(=O)N1CC(N(CC)C2CCOCC2)C1	none (no result: hNpr1 antagonist, FLuc inh)
Cc1ccc(C#N)c(NCc2cccnc2N2CCN(c3ccccn3)CC2)n1	HEK293 tox inconclusive, 3T3 cytotox inconclusive
COc1ccc(-c2cc(N3CCC(NC(=O)c4ccc(C)c(C)c4)C3)n[nH]2)cc1 (stereo unspecified)	HEK293 tox 50µM, 3T3 cytotox inconclusive
COc1ccc(NC(=O)c2cc(C(C)(C)C)nc3c2cnn3C)cc1	HEK293 tox 63µM, 3T3 cytotox inconclusive (no result: hNpr1 antagonist, FLuc inh)
O=C(C1CN(c2ccc(F)cc2)C(=O)N1)N1CCN(Cc2ccccc2)CC1 (stereo unspecified)	HEK293 tox 25µM, 3T3 cytotox 28µM
Cc1nn(-c2ccccc2)c2c1C(C1CC1)N(C1CN(C(=O)c3ccncc3)C1)C2=O (stereo unspecified)	none (no result: hNpr1 antagonist, FLuc inh)
Fc1ccc(CN2CCNc3cc(Nc4ccccc4)ncc3C2)cc1F	HEK293 tox 22µM, 3T3 cytotox 40µM
O=C(c1ccc(Cl)cc1)N1CCOCC2(C1)CN([S+](=O)([O-])c1ccccc1)C2	HEK293 tox inconclusive, 3T3 cytotox 50µM
Cc1ccc(C2NC(=O)N(CC(=O)Nc3cc(F)cc(F)c3)C3=C2C(=O)OC3)cc1 (stereo unspecified)	HEK293 tox inconclusive, 3T3 cytotox inconclusive
Cc1ccc(-c2cn3c(n2)N(C(=O)c2nc4ncccn4n2)CCC3)cc1	HEK293 tox 40µM
O=[S+]1([O-])c2cnccc2OC(Cn2cccc2)CN1Cc1cccc(F)c1 (stereo unspecified)	HEK293 tox inconclusive (no result: hNpr1 antagonist, FLuc inh)
COc1ccc(C(=O)Nc2ccc3c(c2)CN(Cc2ccc(OC)cc2OC)C(=O)CO3)cc1	HEK293 tox inconclusive, FLuc inh inconclusive, 3T3 cytotox inconclusive
CC1(C)[C@H]2CC[C@@H](CNC(=O)c3ccccc3)[C@@H]1C2	HEK293 tox inconclusive, 3T3 cytotox inconclusive
COCCNc1ncc(-c2ccc([S+](C)(=O)[O-])cc2)c2c1OCC2	3T3 cytotox inconclusive
COc1cccc(CN2C[C@@H](CO)[C@H](c3ccncc3)C2)c1OC	HEK293 tox 89µM
O=C(NCc1ccc(F)cc1)c1cn2cc(-c3ccccc3)sc2n1	HEK293 tox 79µM, 3T3 cytotox inconclusive (no result: hNpr1 antagonist, FLuc inh)
COc1ccc(OC)c(S(=O)(=O)N[C@H]2CO[C@H]3[C@@H]2OC[C@H]3OC(=O)Nc2cccc(C(C)=O)c2)c1	none
O=C1c2cnc(-c3ccc(CO)cc3)nc2OCCN1Cc1ccc(F)cc1F	HEK293 tox 89µM, FLuc inh inconclusive, 3T3 cytotox inconclusive
O=C(c1ccc(F)cc1)N1CCN(c2nccc(Nc3ccccc3F)n2)CC1	HEK293 tox 40µM, 3T3 cytotox 32µM (no result: hNpr1 antagonist, FLuc inh)
COCCN1C(=O)[C@@H]2C[C@@H](CN2Cc2ccc3ccccc3n2)Oc2ccccc21	HEK293 tox inconclusive, FLuc inh inconclusive, 3T3 cytotox 100µM
Cc1cc(OC2CN(C(=O)c3ccccn3)C2)ccc1F	HEK293 tox 79µM, FLuc inh inconclusive, 3T3 cytotox inconclusive
COc1cccc(C(=O)Nc2ccc3c(c2)CN(Cc2ccccc2F)C(=O)CO3)c1	HEK293 tox inconclusive, FLuc inh inconclusive, 3T3 cytotox inconclusive
Cc1ccc(-c2ccnc(N(C)CC3CC(=O)N(C(C)(C)C)C3)n2)c(C)n1 (stereo unspecified)	HEK293 tox 79µM, 3T3 cytotox inconclusive
O=C(NCc1ccccc1)N1C[C@@H](CO)[C@@H]2Oc3c(F)cccc3[C@@H]21	HEK293 tox inconclusive (no result: hNpr1 antagonist, FLuc inh)
COc1cccc(NC(=O)CN2C(=O)NC(c3ccc(C)cc3)C3=C2COC3=O)c1 (stereo unspecified)	HEK293 tox inconclusive, 3T3 cytotox inconclusive
C#CCNC(=O)[C@@H]1Cc2cn(CC3CC3)c3cccc(c23)[C@H](CC(C)C)N1	HEK293 tox 71µM, 3T3 cytotox 45µM
O=C1NC(=NC2CCCCC2)C2(CCCN(Cc3cccnc3)C2)N1c1cc(F)cc(F)c1 (stereo unspecified)	3T3 cytotox 11µM (no result: hNpr1 antagonist, FLuc inh)
Cc1ccc([S+](=O)([O-])N2CCC(N3C(=O)c4c(c(C)nn4-c4ccccc4)C3C(C)C)C2)cc1 (stereo unspecified)	HEK293 tox inconclusive (no result: hNpr1 antagonist, FLuc inh)
COc1ccccc1Nc1ccnc(N2CCCC(C(=O)NC3CCCC3)C2)n1 (stereo unspecified)	HEK293 tox inconclusive, 3T3 cytotox 35µM (no result: hNpr1 antagonist, FLuc inh)
OCc1ccc(-c2cc3c(ccn3Cc3cccnc3)c(C3=CCOCC3)n2)cc1	HEK293 tox inconclusive, 3T3 cytotox inconclusive
Cc1cc(C)c(CNC(=O)c2nc(-c3ccc(F)cc3)cc3c2ccn3C(C)C)c(=O)[nH]1	HEK293 tox 50µM, 3T3 cytotox 45µM
COc1ccc(-c2nnc3ccc(N4CCN(C(C)=O)CC4)nn23)nc1	3T3 cytotox inconclusive
O=C(c1cc2n(n1)CC(c1ccc(Cl)cc1)OC2)N1CCN(c2ccccc2)CC1 (stereo unspecified)	HEK293 tox inconclusive, hNpr1 antagonist 20µM, 3T3 cytotox inconclusive
CC(=O)Nc1ccc(S(=O)(=O)N[C@@H]2C=C[C@@H](c3c(C)nn(-c4ccc(C(C)(C)C)cc4)c3C)C2)cc1	HEK293 tox 45µM, FLuc inh 45µM, 3T3 cytotox inconclusive
COC[C@H]1C[C@@H](NC(=O)c2nc3ccccc3s2)[C@H](O)[C@@H]1O	none
O=C(NCC1CCN(c2cc(-c3ccc(F)cc3)[nH]n2)CC1)c1ccc2nc[nH]c2c1	HEK293 tox inconclusive, FLuc inh inconclusive, 3T3 cytotox inconclusive
CCOc1ccc2c(n1)CCN(C(=O)NCC(C)C)C2	FLuc inh inconclusive
O=C(NCc1cccs1)c1cn2cc(-c3cccc(C(F)(F)F)c3)sc2n1	HEK293 tox inconclusive (no result: hNpr1 antagonist, FLuc inh)
Fc1ccc(-c2cnc3n2C[C@H](CNC2CCOCC2)OC3)cc1	3T3 cytotox inconclusive
CCn1ccc2oc(C)c(C(=O)N3CCN(c4cccc(C)c4C)CC3)c2c1=O	HEK293 tox 50µM, 3T3 cytotox inconclusive
COCCCNC(=O)c1ccc2nnc(-c3ccoc3)n2c1	none (no result: hNpr1 antagonist, FLuc inh)
CCCn1c(C)cnc1CC1CCN(C(=O)c2ccccc2F)CC1	none (no result: hNpr1 antagonist, FLuc inh)
Cn1ncc2c(NCCc3nnc(N)s3)nc(-c3ccncc3)nc21	none
CN(Cc1cccnc1)c1nc2c(c(=O)[nH]1)CCN(Cc1cccc(Cl)c1F)CC2	HEK293 tox 25µM, 3T3 cytotox inconclusive
Fc1ccccc1CNC[C@H]1Cn2cc(-c3ccccc3)nc2CO1	HEK293 tox inconclusive, FLuc inh 63µM
COc1ccc(C(C)NC(=O)C2CCN(C(=O)c3ncn4c3COC(c3ccccc3)C4)CC2)cc1 (stereo unspecified)	FLuc inh 28µM
CC(=O)Nc1ccc(CN2CCCC23Cc2ccccc2CN(C(=O)C(C)C)C3)cc1 (stereo unspecified)	none (no result: hNpr1 antagonist, FLuc inh)
CCCCNC(=O)N1CC(C(=O)NC(C)c2ccccc2)CC(c2ccc(OC)c(OC)c2)C1 (stereo unspecified)	HEK293 tox inconclusive, 3T3 cytotox inconclusive
COc1ccc(NC(=O)N[C@H]2C[C@@H](c3nc(-c4ccc(F)cc4)no3)N(C)C2)cc1	3T3 cytotox inconclusive
COc1cccc(-c2cc(C(=O)N3CCN(C)CC3)c3cnn(C)c3n2)c1	none (no result: hNpr1 antagonist, FLuc inh)
COc1cccc(S(=O)(=O)N2CCCN(C(=O)C3CC3)C(c3ccccc3)CC(=O)NCC2)c1 (stereo unspecified)	none
